In the supplement of paper PMC7411054:
Counter-ions that a name gives are not always drawn.

Assays:
Settings in all cases: treatment time: 24 h
[1] = tested on: A549-ACTB-RAB5A; experiment: lowest phenotypically active concentration; higher = less potent
In short: (§1)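 Live-cell features were measured per well and normalised to solvent control wells after fifteen gene-edited A549, HepG2 and WPMY1 reporter lines had been treated for 24 h at 0.3, 1, 3 or 9 µM in four wells each. A condition was deviating when ≥3 of 4 wells sat beyond the 95th percentile of control Euclidean distances. It was reproducible when the median replicate Pearson correlation exceeded the 95th percentile of non-replicates. Phenotypic activity demanded both.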

[2] = tested on: A549-CANX-COX4; experiment: as above
In short: as §1

[3] = tested on: A549-GM130-SQSTM1; experiment: as above
In short: as §1

[4] = tested on: A549-TUBA1B-RELA; experiment: as above
In short: as §1

[5] = tested on: HepG2-TUBA1B-RELA; experiment: as above
In short: as §1

[6] = tested on: A549-ACTB-RAB5A; experiment: phenotypically active (imaging signature differs from DMSO and reproducible) at any of 0.3-9 uM (binary (1 = active, 0 = inactive)); higher = active
In short: as §1

[7] = tested on: A549-CANX-COX4; experiment: as above
In short: as §1

[8] = tested on: A549-GM130-SQSTM1; experiment: as above
In short: as §1

[9] = tested on: A549-TP53BP1-CLTA; experiment: as above
In short: as §1

[10] = tested on: A549-TUBA1B-RELA; experiment: as above
In short: as §1

[11] = tested on: HepG2-ACTB-RAB5A; experiment: as above
In short: as §1

[12] = tested on: HepG2-CANX-COX4; experiment: as above
In short: as §1

[13] = tested on: HepG2-GM130-SQSTM1; experiment: as above
In short: as §1

[14] = tested on: HepG2-TP53BP1-CLTA; experiment: as above
In short: as §1

[15] = tested on: HepG2-TUBA1B-RELA; experiment: as above
In short: as §1

[16] = tested on: WPMY1-ACTB-RAB5A; experiment: as above
In short: as §1

[17] = tested on: WPMY1-CANX-COX4; experiment: as above
In short: as §1

[18] = tested on: WPMY1-GM130-SQSTM1; experiment: as above
In short: as §1

[19] = tested on: WPMY1-TP53BP1-CLTA; experiment: as above
In short: as §1

[20] = tested on: WPMY1-TUBA1B-RELA; experiment: as above
In short: as §1

Row | Structure (SMILES) | lowest phenotypically active concentration [1] [µM] | lowest phenotypically active concentration [2] [µM] | lowest phenotypically active concentration [3] [µM] | lowest phenotypically active concentration [4] [µM] | lowest phenotypically active concentration [5] [µM] | phenotypically active [6] | phenotypically active [7] | phenotypically active [8] | phenotypically active [9] | phenotypically active [10] | phenotypically active [11] | phenotypically active [12] | phenotypically active [13] | phenotypically active [14] | phenotypically active [15] | phenotypically active [16] | phenotypically active [17] | phenotypically active [18] | phenotypically active [19] | phenotypically active [20]
1 | O=C1N=C(NCc2cccs2)S/C1=C\c1ccc2ncccc2c1 | 3 | 3 | 1 | 3 | 3 | 1 (active) | 1 (active) | 1 (active) | 1 (active) | 1 (active) | 0 (inactive) | 1 (active) | 1 (active) | 1 (active) | 1 (active) | 1 (active) | 1 (active) | 1 (active) | 1 (active) | 1 (active)
2 | CCCCNNC(=O)c1ccc(Br)cc1 | 1 | 3 | 3 | 3 | 9 | 1 (active) | 1 (active) | 1 (active) | 1 (active) | 1 (active) | 1 (active) | 1 (active) | 1 (active) | 1 (active) | 1 (active) | 0 (inactive) | 1 (active) | 1 (active) | 1 (active) | 1 (active)
3 | O=C1c2ccccc2-c2nc3nonc3nc21 | 3 | 1 | 3 | 3 | 3 | 1 (active) | 1 (active) | 1 (active) | 1 (active) | 1 (active) | 1 (active) | 1 (active) | 1 (active) | 1 (active) | 1 (active) | 1 (active) | 1 (active) | 0 (inactive) | 0 (inactive) | 1 (active)
4 | COc1cc2ncnc(Nc3cccc(Br)c3)c2cc1OC | 3 | 1 | 9 | 3 | 9 | 1 (active) | 1 (active) | 1 (active) | 1 (active) | 1 (active) | 0 (inactive) | 0 (inactive) | 1 (active) | 1 (active) | 1 (active) | 0 (inactive) | 1 (active) | 1 (active) | 1 (active) | 0 (inactive)
5 | Cc1cc2c(F)c(Oc3ncnn4cc(OC[C@@H](C)OC(=O)[C@H](C)N)c(C)c34)ccc2[nH]1 [brivanib-alaninate] | 9 | 9 | 9 | – | 9 | 1 (active) | 1 (active) | 1 (active) | 1 (active) | 0 (inactive) | 1 (active) | 1 (active) | 1 (active) | 1 (active) | 1 (active) | 1 (active) | 1 (active) | 1 (active) | 1 (active) | 1 (active)
6 | CN(C)c1ccc(/C=C2\C(=O)Nc3ccccc32)cc1 | 9 | 9 | 3 | 9 | 9 | 1 (active) | 1 (active) | 1 (active) | 1 (active) | 1 (active) | 0 (inactive) | 0 (inactive) | 1 (active) | 1 (active) | 1 (active) | 1 (active) | 1 (active) | 1 (active) | 1 (active) | 0 (inactive)
7 | c1cc(-c2cc(C3CCNCC3)[nH]n2)ccn1 | 9 | 9 | 3 | 9 | – | 1 (active) | 1 (active) | 1 (active) | 0 (inactive) | 1 (active) | 0 (inactive) | 1 (active) | 0 (inactive) | 0 (inactive) | 0 (inactive) | 1 (active) | 1 (active) | 0 (inactive) | 0 (inactive) | 0 (inactive)
8 | O=C(Nc1ccccc1)c1cc([N+](=O)[O-])ccc1Cl | 9 | 9 | 9 | 3 | – | 1 (active) | 1 (active) | 1 (active) | 0 (inactive) | 1 (active) | 1 (active) | 0 (inactive) | 0 (inactive) | 0 (inactive) | 0 (inactive) | 0 (inactive) | 1 (active) | 0 (inactive) | 0 (inactive) | 0 (inactive)
9 | Nc1ncnc2[nH]nc(Nc3ccc(F)cc3)c12 | 9 | 9 | – | 9 | 9 | 1 (active) | 1 (active) | 0 (inactive) | 0 (inactive) | 1 (active) | 1 (active) | 0 (inactive) | 1 (active) | 1 (active) | 1 (active) | 1 (active) | 1 (active) | 1 (active) | 1 (active) | 1 (active)
10 | COc1ccc(-c2cc(=O)c3c(O)cc(O)cc3o2)cc1O [Diosmetin] | 9 | 9 | 9 | 9 | 9 | 1 (active) | 1 (active) | 1 (active) | 0 (inactive) | 1 (active) | 0 (inactive) | 0 (inactive) | 0 (inactive) | 0 (inactive) | 1 (active) | 0 (inactive) | 1 (active) | 0 (inactive) | 1 (active) | 1 (active)
11 | CN(C)CC(=O)Nc1ccc2[nH]c(=O)c3ccccc3c2c1 [PJ 34 hydrochloride] | 9 | 9 | 9 | 9 | 9 | 1 (active) | 1 (active) | 1 (active) | 0 (inactive) | 1 (active) | 1 (active) | 1 (active) | 1 (active) | 1 (active) | 1 (active) | 1 (active) | 1 (active) | 1 (active) | 0 (inactive) | 1 (active)
12 | O=c1cc(-c2ccccc2)oc2c(O)c(O)ccc12 [7,8-Dihydroxyflavone] | 9 | 9 | – | 9 | – | 1 (active) | 1 (active) | 0 (inactive) | 0 (inactive) | 1 (active) | 1 (active) | 1 (active) | 1 (active) | 0 (inactive) | 0 (inactive) | 1 (active) | 1 (active) | 1 (active) | 0 (inactive) | 1 (active)
13 | CCc1cncnc1N1CCN(Cc2nc3cc(C(F)(F)F)ccc3[nH]2)CC1 | 3 | 9 | 9 | – | 3 | 1 (active) | 1 (active) | 1 (active) | 0 (inactive) | 0 (inactive) | 1 (active) | 1 (active) | 1 (active) | 1 (active) | 1 (active) | 0 (inactive) | 0 (inactive) | 0 (inactive) | 0 (inactive) | 1 (active)
14 | CC(C)c1cnn2c(NCc3ccccc3)cc(NCCCCCCN)nc12 [BS 181 dihydrochloride] | 9 | 9 | – | 9 | – | 1 (active) | 1 (active) | 0 (inactive) | 1 (active) | 1 (active) | 0 (inactive) | 0 (inactive) | 0 (inactive) | 0 (inactive) | 0 (inactive) | 0 (inactive) | 1 (active) | 0 (inactive) | 1 (active) | 1 (active)
15 | Cc1cc(F)c(Nc2ncnc3cc(OCc4ccccc4)ccc23)cc1O | 9 | 9 | 9 | 9 | – | 1 (active) | 1 (active) | 1 (active) | 0 (inactive) | 1 (active) | 0 (inactive) | 0 (inactive) | 0 (inactive) | 0 (inactive) | 0 (inactive) | 0 (inactive) | 1 (active) | 0 (inactive) | 0 (inactive) | 1 (active)
16 | CN1CCc2cccc3c2[C@H]1Cc1ccc(O)c(O)c1-3 [r(-)-apomorphine] | 9 | 9 | 9 | 9 | – | 1 (active) | 1 (active) | 1 (active) | 1 (active) | 1 (active) | 0 (inactive) | 0 (inactive) | 0 (inactive) | 0 (inactive) | 0 (inactive) | 1 (active) | 1 (active) | 1 (active) | 0 (inactive) | 1 (active)
17 | C=C1C(=O)O[C@@H]2C=C(C)CCC=C(C)CC[C@@H]12 [Costunolide] | 9 | 9 | – | – | – | 1 (active) | 1 (active) | 0 (inactive) | 0 (inactive) | 0 (inactive) | 1 (active) | 1 (active) | 1 (active) | 1 (active) | 0 (inactive) | 1 (active) | 0 (inactive) | 1 (active) | 1 (active) | 1 (active)
